In PubChem BioAssay (Tox21):
Values joined by “and” are separate entries in the source; they are usually repeats but may differ in a detail not shown here. Identical values can stand only once. Values without a mark were called inactive. Results filed as inconclusive are left out. Where a call stands in place of a potency, no number is given. Active and inactive are the calls of the source. Unless noted, calls follow the shape of the dose curve; as a rule, active = well fitted curve in the direction sought with a large enough effect in the repeat runs; inconclusive = weak or mixed curves; inactive = no such curve, though single readings can be large; an effect the other way counts as inactive or inconclusive.

What was measured:
[1] = qHTS assay for small molecule agonists of the p53 signaling pathway (AID 651631; calls by dose curve; also: nearly all actives have a fitted effect of over 15% in size; also: potency is read from the fitted curve at half-maximal effect)
Method in brief: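 HCT-116 cells carrying a stable p53 response element–beta-lactamase reporter were plated, rested 5 h at 37 °C, then exposed to compound in DMSO for 16 h at 37 °C; reporter activity was read as FRET substrate fluorescence after 2 h at room temperature.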

[2] = qHTS assay for small molecules that induce genotoxicity in human embryonic kidney cells expressing luciferase-tagged ATAD5 (AID 651632); also: nearly all actives have a fitted effect of over 15% in size
Method in brief: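 Increased luciferase signal from ATAD5-tagged reporter cells indicates DNA-damage-driven ATAD5 induction. HEK293T cells are treated for 16 hr at 37C before detection with Amplite.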

[3] = qHTS assay for small molecule agonists of the p53 signaling pathway - cell viability (AID 651633; calls by dose curve; also: nearly all actives have a fitted effect of over 30% in size; also: potency is read from the fitted curve at half-maximal effect)
Method in brief: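 Viability counter-read: CellTiter-Glo luminescence (30 min, room temperature) in the same p53RE-bla plates. These plates had been exposed to compounds for 16 h at 37 C.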

[4] = qHTS assay for small molecules that induce genotoxicity in human embryonic kidney cells expressing luciferase-tagged ATAD5 - cell viability (AID 651634; calls by dose curve; also: nearly all actives have a fitted effect of over 25% in size; also: potency is read from the fitted curve at half-maximal effect)
Method in brief: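 Cytotoxicity counterscreen in HEK293T cells bearing an ATAD5-luciferase reporter: live-cell protease activity measured by CellTiter-Fluor fluorescence after 15.5 hr compound exposure.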

[5] = qHTS assay for small molecule disruptors of the mitochondrial membrane potential (AID 720635); also: potency is read from the fitted curve at half-maximal effect
Method in brief: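 Mitochondrial membrane potential tracked with Mito-MPS dye, red aggregates (ex 540/em 590 nm) against green monomers (ex 490/em 535 nm). Compound treatment 1 hr at 37C, dye 30 min in HepG2.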

[6] = qHTS assay to test for compound auto fluorescence at 535 nm (green) in HepG2 cells (AID 720675)
[7] = qHTS assay to test for compound auto fluorescence at 590 nm (red) in HEK293 cells (AID 720679)
Method in brief: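 Autofluorescence equivalency to Rose Bengal sodium, 540/590nm, in HEK293 cells exposed overnight to 23 nL compound per well.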

[8] = qHTS assay to test for compound auto fluorescence at 535 nm (green) in HEK293 cells (AID 720680)
[9] = qHTS assay to test for compound auto fluorescence at 460 nm (blue) in HEK293 cell free culture (AID 720681)
Method in brief: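 Blue fluorescence (Ex 405/Em 460 nm, triamterene-equivalent) was read immediately after pin transfer of compound or DMSO into medium (DMEM, 10% FBS) without cells.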

[10] = qHTS assay to test for compound auto fluorescence at 535 nm (green) in HEK293 cell free culture (AID 720682)
Method in brief: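 Read-out: 485/535 nm fluorescence intensity, calibrated against fluorescein. Medium only (DMEM + 10% FBS, no cells); test compound or DMSO vehicle added by pintool before plate reading.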

[11] = qHTS assay to test for compound auto fluorescence at 590 nm (red) in HEK293 cell free culture (AID 720683)
Method in brief: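 Red-channel autofluorescence of compounds in culture medium (DMEM, 10% FBS), no cells, measured at 540/590 nm. Rose Bengal sodium is the reference fluorophore for equivalence.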

[12] = qHTS assay to test for compound auto fluorescence at 590 nm (red) in HepG2 cell free culture (AID 720684)
Method in brief: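 Steps: dispense MEM/10% FBS medium, no cells; pin compound or DMSO vehicle; read red channel, Ex/Em 540/590 nm. Output given as Rose Bengal sodium equivalents.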

[13] = qHTS assay to test for compound auto fluorescence at 535 nm (green) in HepG2 cell free culture (AID 720686)
[14] = target: Glucocorticoid receptor (Homo sapiens) (UniProt P04150); assay: qHTS assay to identify small molecule agonists of the glucocorticoid receptor (GR) signaling pathway (AID 720691; active = well fitted activation curve with a large enough effect in the signal ratio in the repeat runs, not every such curve was filed as active; the % refers to the signal ratio; also: potency is read from the fitted curve at half-maximal effect); conditions: GR-bla HeLa, beta-lactamase reporter ratio, 18 h; activation: at 62.4 µM (top of the series)
Chain of Glucocorticoid receptor (Homo sapiens) (P04150 whole entry, looked up): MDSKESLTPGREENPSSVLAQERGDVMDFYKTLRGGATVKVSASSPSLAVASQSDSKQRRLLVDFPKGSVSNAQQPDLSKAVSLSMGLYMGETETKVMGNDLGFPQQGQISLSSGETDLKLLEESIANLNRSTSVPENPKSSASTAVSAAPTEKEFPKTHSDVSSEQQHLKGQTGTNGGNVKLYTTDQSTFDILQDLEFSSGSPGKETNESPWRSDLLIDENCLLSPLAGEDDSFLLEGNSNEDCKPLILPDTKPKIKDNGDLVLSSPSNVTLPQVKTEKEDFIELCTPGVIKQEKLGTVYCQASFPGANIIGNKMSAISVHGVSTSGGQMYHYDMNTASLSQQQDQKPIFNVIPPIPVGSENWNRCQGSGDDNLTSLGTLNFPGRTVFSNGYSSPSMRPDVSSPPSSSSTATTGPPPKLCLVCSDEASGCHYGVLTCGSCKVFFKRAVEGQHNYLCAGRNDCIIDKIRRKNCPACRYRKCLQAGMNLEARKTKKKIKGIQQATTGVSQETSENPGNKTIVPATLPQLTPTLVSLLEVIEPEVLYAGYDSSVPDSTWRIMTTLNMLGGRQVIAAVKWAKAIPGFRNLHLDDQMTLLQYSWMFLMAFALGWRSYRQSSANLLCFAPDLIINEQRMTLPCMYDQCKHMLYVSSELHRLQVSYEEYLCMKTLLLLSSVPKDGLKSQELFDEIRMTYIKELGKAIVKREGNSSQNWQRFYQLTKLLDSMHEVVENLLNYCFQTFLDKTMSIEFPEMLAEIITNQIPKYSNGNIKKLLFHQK
Method in brief: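 Agonist mode in a HeLa line carrying a GRE-controlled beta-lactamase reporter. Compounds act for 18 h at 37 C before a 2 h room-temperature FRET substrate step and fluorescence reading.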

[15] = qHTS assay for small molecule disruptors of the mitochondrial membrane potential - cell viability (AID 720634; calls by dose curve; also: nearly all actives have a fitted effect of over 20% in size; also: potency is read from the fitted curve at half-maximal effect)
Method in brief: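 After overnight attachment at 37 C, HepG2 cells received compound or DMSO vehicle for 1 hr. Viability is then taken from ATP-driven luminescence following a 30 min room-temperature CellTiter-Glo step.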

[16] = qHTS assay to test for compound auto fluorescence at 590 nm (red) in HepG2 cells (AID 720674)
Method in brief: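 1 hr compound incubation on HepG2 cells, 37 C, 5% CO2; plate read ex 540 nm / em 590 nm; intensities reported as Rose Bengal sodium equivalents.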

[17] = qHTS assay to test for compound auto fluorescence at 460 nm (blue) in HepG2 cell free culture (AID 720685)
Method in brief: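 Compound (23 nL) or DMSO pinned into cell-free MEM with 10% FBS; blue fluorescence read at 405/460 nm excitation/emission, expressed as auto-fluorescence equivalency to triamterene.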

[18] = qHTS assay to test for compound auto fluorescence at 460 nm (blue) in HepG2 cells (AID 720687)
Method in brief: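 Blue-channel autofluorescence (Ex/Em 405/460 nm, triamterene-equivalent) was measured after 1 hr compound exposure at 37 C, 5% CO2. Cells were HepG2, plated overnight at 37 C in MEM plus 10% FBS.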

[19] = target: Glucocorticoid receptor (Homo sapiens) (UniProt P04150); assay: qHTS assay to identify small molecule antagonists of the glucocorticoid receptor (GR) signaling pathway (AID 720692; active = well fitted inhibition curve with a large enough effect in the signal ratio in the repeat runs, not every such curve was filed as active; the % refers to the signal ratio; also: potency is read from the fitted curve at half-maximal effect)
Method in brief: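 Cells plated, rested 4 h at 37 C/5% CO2; compounds in DMSO pin-transferred; dexamethasone added to 5 nM final; 18 h at 37 C; B/G FRET substrate added, 2 h room temperature; fluorescence measured.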

[20] = qHTS assay to test for compound auto fluorescence at 460 nm (blue) in HEK293 cells (AID 720678)
Method in brief: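 Auto fluorescence in the blue band was quantified as triamterene equivalency. HEK293 cells were seeded at 2,000/well, dosed after a 4-5 hr attachment, and kept overnight at 37C before the 405/460 nm reading.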

SMILES | Potency [1] | Potency [2] | Potency [3] | Potency [4] | Potency [5] | Potency [6] | outcome [7] | outcome [8] | Potency [9] | outcome [10] | outcome [11] | outcome [12] | Potency [13] | Potency [14] | Potency [15] | outcome [16] | Potency [17] | Potency [18] | Potency [19] | Potency [20]
c1ccc2c(c1)cc1ccc3cccc4ccc2c1c34 | 3.5 µM (active) | inactive | inactive | inactive | 14 µM (active) | inactive | inactive | inactive | inactive | inactive | inactive | inactive | inactive | 25 µM [fluorescent] (active) | – | – | – | – | – | –
OCC(Br)CBr (stereo not given) | inactive | inactive | inactive | inactive | – | inactive | inactive | inactive | inactive | inactive | inactive | inactive | inactive | inactive | inactive | inactive | inactive | inactive | – | –
NC(=O)C(Cl)Cl | inactive | inactive | inactive | inactive | inactive | inactive | – | inactive | inactive | inactive | inactive | inactive | inactive | inactive | inactive | inactive | inactive | inactive | inactive | –
O=C1C(Cl)=C(Cl)C(=O)C(Cl)=C1Cl | 30.5 µM (active) and 6.11 µM (active) | inactive | 19.3 µM (active) and 21.7 µM (active) | inactive | 8.6 µM (active) and 8.63 µM (active) | inactive | inactive | inactive | inactive | inactive | inactive | inactive | inactive | inactive | 30.5 µM (active) and 27.3 µM (active) | inactive | inactive | inactive | 30.9 µM (active) | inactive
N#Cc1ccc(N(CC(N)=O)CC(F)(F)F)cc1C(F)(F)F | inactive | inactive | inactive | inactive | – | inactive | inactive | inactive | inactive | inactive | inactive | inactive | inactive | – | inactive | inactive | inactive | inactive | – | inactive
CCCCCON=O | inactive | inactive | inactive | inactive | inactive | inactive | inactive | inactive | inactive | inactive | inactive | inactive | inactive | – | – | inactive | inactive | inactive | – | inactive
O=C(Cl)c1ccccc1F | inactive | inactive | inactive | inactive | inactive | inactive | – | inactive | inactive | inactive | inactive | inactive | inactive | – | inactive | inactive | inactive | inactive | – | –
CC(Cc1ccc2c(c1)OCO2)NO (stereo not given) | inactive | inactive | inactive | inactive | – | inactive | inactive | inactive | inactive | inactive | inactive | inactive | inactive | inactive | inactive | inactive | inactive | inactive | – | inactive
CNC(=O)Oc1cc(C)cc(C(C)C)c1 | inactive | inactive | inactive | inactive | – | inactive | inactive | inactive | inactive | inactive | inactive | inactive | inactive | – | inactive | inactive | inactive | inactive | – | inactive
CCCC[N+]1(C)CCCC1 (tested in a mixture with another compound) | inactive | inactive | inactive | inactive | – | inactive | – | inactive | inactive | – | inactive | inactive | inactive | – | inactive | inactive | inactive | inactive | – | inactive
CN1[C@@H]2CC[C@H]1CC(O)C2 (stereo not given in full) | inactive | inactive | inactive | inactive | inactive | inactive | inactive | inactive | inactive | inactive | inactive | inactive | inactive | – | – | inactive | inactive | inactive | – | –
CCC[CH2][Sn]([CH2]CCC)([O]C(C)=O)[O]C(C)=O | 1.95 µM (active) | inactive | inactive | 1.23 µM (active) | 15.5 µM (active) | inactive | inactive | inactive | inactive | inactive | inactive | inactive | inactive | – | inactive | inactive | inactive | inactive | 0.35 µM (active) | inactive
O=NN(CCO)CCO | inactive | inactive | inactive | inactive | inactive | inactive | inactive | inactive | inactive | inactive | inactive | inactive | inactive | inactive | – | inactive | inactive | inactive | inactive | inactive
COc1ccc2c(c1OC)C(=O)O[C@@H]2[C@H]1c2cc3c(cc2CCN1C)OCO3 | inactive | inactive | inactive | inactive | – | inactive | inactive | inactive | inactive | inactive | inactive | inactive | inactive | – | inactive | inactive | inactive | inactive | – | inactive
